The source of these data is PubChem BioAssay (Tox21).

Results filed as inconclusive are left out. Calls of active or inactive are those of the source. Unless noted, calls follow the shape of the dose curve; as a rule, active = well fitted curve in the direction sought with a large enough effect in the repeat runs; inconclusive = weak or mixed curves; inactive = no such curve, though single readings can be large; an effect the other way counts as inactive or inconclusive.

The nature of assay [1]: qHTS assay to identify small molecule that activate the aryl hydrocarbon receptor (AhR) signaling pathway - cell viability counter screen (AID 743086).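 Also: HepG2 liver cells carrying the AhR DRE luciferase reporter; series mostly up to about 70 µM; nearly all actives have a fitted effect of over 45% in size.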 In a few lines: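 HepG2-AhR-luc (HG2L7.5c1) cells, 4000/well, were preincubated 5 h at 37C, exposed to compound in qHTS format for 24 hr at 37C, then given CellTiter-Fluor for 30 min; viability was read as fluorescence in the reporter wells.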
(Quantitative high-throughput screening tests each substance at several concentrations.)

Assay [2] can be described thus: qHTS assay to identify small molecule antagonists of the peroxisome proliferator-activated receptor gamma (PPARg) signaling pathway - cell viability counter screen (AID 743194). Also: nearly all actives have a fitted effect of over 55% in size. In a few lines:
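PPARg-UAS-bla HEK293H cells were plated, rested 5 h at 37 C, then treated with compounds plus rosiglitazone (50 nM final) for 17 h at 37 C; viability was then read by CellTiter-Glo luminescence after 30 min at room temperature.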

Assay [3] can be described thus: qHTS assay for small molecule agonists of the antioxidant response element (ARE) signaling pathway (AID 743202; active = well fitted activation curve with a large enough effect in the signal ratio in the repeat runs, not every such curve was filed as active; the % refers to the signal ratio; also: potency is read from the fitted curve at half-maximal effect). Summed up: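 Compounds delivered in DMSO to ARE-bla HepG2 cells (2,000 cells/well, pre-incubated 5 h) and left 16 h at 37 C. LiveBLAzer B/G FRET substrate then added for 2 h at RT before fluorescence reading.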
Assay [4] in a line: qHTS assay for small molecule agonists of the antioxidant response element (ARE) signaling pathway - cell viability counter screen (AID 743203; calls by dose curve; also: nearly all actives have a fitted effect of over 55% in size). Summed up: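 Compounds in DMSO were pinned onto ARE-bla HepG2 cells plated 5 hrs earlier at 2,000 cells/well. Sixteen hours later at 37C/5% CO2, CellTiter-Glo was added and luminescence measured after 30 min at room temperature.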
Assay [5] in a line: qHTS assay for small molecule activators of the heat shock response signaling pathway - cell viability counter screen (AID 743209). Also: nearly all actives have a fitted effect of over 50% in size. Summed up: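 Counter screen for cytotoxicity in HeLa HSE-bla reporter cells. Treatment was 5 h at 37 C; viability was detected by luminescent ATP assay (CellTiter-Glo) in the same wells as the beta-lactamase read.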
The nature of assay [6]: qHTS assay for small molecule activators of the heat shock response signaling pathway (AID 743210; active = well fitted activation curve with a large enough effect in the signal ratio in the repeat runs, with a control signal flat, not every such curve was filed as active; the % refers to the signal ratio;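 also: HeLa cells with beta-lactamase reporter driven by heat shock elements; series mostly up to about 63 µM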). In a few lines: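 Reporter gene assay: HeLa cells stably bearing an HSE-bla construct, compound treatment 5 h at 37 C, LiveBLAzer substrate 2.5 h at RT, fluorescence intensity.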
Assay [7] in a line: qHTS assay to identify small molecule agonists of the peroxisome proliferator-activated receptor delta (PPARd) signaling pathway - cell viability counter screen (AID 743211). Also: nearly all actives have a fitted effect of over 55% in size. In a few lines: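 Viability was measured as CellTiter-Glo luminescence (30 min, room temperature) in the same wells as the beta-lactamase readout. GeneBLAzer PPARd UAS-bla HEK293H cells received compound after 5 h plating and were incubated 17 h at 37 C.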

The target in assay [8] is Peroxisome proliferator-activated receptor gamma (Homo sapiens) (UniProt P37231). Briefly: qHTS assay to identify small molecule agonists of the peroxisome proliferator-activated receptor gamma (PPARg) signaling pathway (AID 743094; active = well fitted activation curve with a large enough effect in the signal ratio in the repeat runs, not every such curve was filed as active; the % refers to the signal ratio). In a few lines:
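Following 5 h plating at 37C, PPARg-bla HEK293H cells receive compound or DMSO for 17 h; fluorescence intensity is recorded after LiveBLAzer B/G loading for 1 h at room temperature.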

Assay [9] shares this target. Briefly: qHTS assay to identify small molecule antagonists of the peroxisome proliferator-activated receptor gamma (PPARg) signaling pathway (AID 743191; calls by dose curve; also: nearly all actives have a fitted effect of over 30% in size; also: potency is read from the fitted curve at half-maximal effect). Summed up:
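GeneBLAzer PPARg UAS-bla HEK293H cells carrying a UAS-driven beta-lactamase reporter were plated at 3000 cells/well, preincubated 5 h at 37C, then given compound for 17 h at 37C; LiveBLAzer B/G FRET substrate was read after 1 h at room temperature.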

Chain of Peroxisome proliferator-activated receptor gamma (Homo sapiens) (P37231 whole entry, looked up): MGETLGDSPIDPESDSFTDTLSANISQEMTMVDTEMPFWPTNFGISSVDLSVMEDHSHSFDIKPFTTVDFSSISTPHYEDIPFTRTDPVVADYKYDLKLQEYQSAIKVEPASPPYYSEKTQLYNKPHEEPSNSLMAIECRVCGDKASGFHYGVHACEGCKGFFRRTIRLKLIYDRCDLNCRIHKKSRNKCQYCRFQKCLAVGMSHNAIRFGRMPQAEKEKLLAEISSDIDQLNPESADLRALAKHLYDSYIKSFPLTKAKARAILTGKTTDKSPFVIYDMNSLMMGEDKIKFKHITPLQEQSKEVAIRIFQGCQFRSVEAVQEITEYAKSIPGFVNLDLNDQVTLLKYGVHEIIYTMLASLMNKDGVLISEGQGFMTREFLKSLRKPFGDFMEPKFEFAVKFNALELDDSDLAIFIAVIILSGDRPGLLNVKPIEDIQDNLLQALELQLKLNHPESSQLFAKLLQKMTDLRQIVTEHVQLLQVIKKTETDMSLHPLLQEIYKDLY

For the molecule `[O-][n+]1ccc(Cl)cc1`, the Potency result in [1], in assay [2], in [3], in assay [4] and in [7] was “inactive” in each case. Besides, the molecule was called inactive in [5] and in assay [6].
As for `CCN(CC)CC(=O)OCC(=O)[C@@]1(O)CC[C@H]2[C@@H]3CCC4=CC(=O)CC[C@]4(C)[C@H]3[C@@H](O)C[C@@]21C`, the Potency entry in [2], in assay [3], in [4] and in assay [7] was “inactive” each time. The call in assay [5] and in [6] was inactive.
With `O=C(c1ccco1)N1CCNCC1`, the Potency entry in [2], in assay [3], in assay [4] and in assay [7] was “inactive” each time. Further, the molecule was called inactive in [5].
As to `O=C(O)CNc1ccccc1`, the Potency result in assay [8], in assay [9], in assay [2], in [3], in [4] and in assay [7] was “inactive” in each case. In [6], the outcome was inactive.
Take `COc1ccnc2c1CCCCC2S(=O)c1nc2ccccc2[nH]1` (stereo unspecified): the Potency result in [2], in assay [4] and in [7] was “inactive” each time. Further, the Potency in assay [3] is 3.35 µM (active). Further, the molecule was called inactive in assay [5].
As for `CC1(COc2ccc(CC3SC(=O)NC3=O)cc2)CCCCC1` (stereo unspecified), the Potency entry in [1], in assay [2] and in [7] was “inactive” each time. For the same molecule, in assay [6], the result was inactive.
On to `CCc1c(C)[nH]c2c1C(=O)C(CN1CCOCC1)CC2` (stereo unspecified), for which the Potency result in assay [1], in assay [2], in [3], in [4] and in [7] was “inactive” each time. For the same molecule, the result in assay [5] was inactive.
For `S=c1[nH][nH]c(=S)s1`, the Potency entry in assay [1], in [2] and in assay [4] was “inactive” throughout. In addition, the call in assay [5] and in [6] was inactive.
For the molecule `Cc1cccc(C)c1NC(=O)CN1CCCC1`, the Potency result in [8], in assay [9], in assay [2], in [3], in [4] and in [7] was “inactive” each time. Moreover, the outcome in assay [5] and in assay [6] was inactive.
As for `Cc1ccc(Cl)c(OCC(O)CNC(C)(C)C)c1` (stereo unspecified), the Potency result in assay [9], in assay [2], in [3] and in assay [7] was “inactive” in each case. Further, the result in [6] was inactive.
Regarding `CCCCCC1CCC(=O)O1` (stereo unspecified), the Potency result in assay [8], in [9], in assay [3] and in assay [7] was “inactive” each time. Also, the call in assay [5] and in assay [6] was inactive.
In the case of `CC(CC(C#N)(c1ccccc1)C(C)C)N(C)C` (stereo unspecified), the Potency result in assay [9], in assay [2], in assay [3] and in assay [7] was “inactive” each time. Further, the molecule was classed as inactive in assay [5] and in [6].
`CC(C)=CCC/C(C)=C/C=N/O`: the Potency result in [1], in assay [8], in [2], in assay [4] and in assay [7] was “inactive” throughout. Also, the call in assay [5] and in [6] was inactive.
For the molecule `CCC(C(=O)O)c1ccc(N2Cc3ccccc3C2=O)cc1` (stereo unspecified), the Potency result in assay [9], in [2], in [4] and in [7] was “inactive” throughout. Moreover, the call in assay [5] and in assay [6] was inactive.
Take `O=C(OCCN1CCOCC1)c1cccnc1Nc1cccc(C(F)(F)F)c1`: the Potency result in assay [9], in [2] and in assay [7] was “inactive” throughout. For the same molecule, the Potency in assay [3] is 26.6 µM (active). Moreover, the result in assay [5] and in assay [6] was inactive.
On to `CC(C)(C)c1cc(C=O)cc(C(C)(C)C)c1O`, for which the Potency entry in assay [9], in assay [2], in assay [3], in [4] and in assay [7] was “inactive” in each case. The call in assay [5] and in assay [6] was inactive.
With `O=C(C1CCCCC1)N1CC(=O)N2CCCc3ccccc3C2C1` (stereo unspecified), the Potency result in assay [2], in [4] and in assay [7] was “inactive” throughout. Also, the molecule was called inactive in [6].
For `COc1ccc(/C(C)=C/C(=O)O)c(OC)c1`, the Potency entry in assay [2], in assay [3], in [4] and in assay [7] was “inactive” throughout. The molecule was classed as inactive in assay [5] and in [6].
For `CCC(=O)O[C@]1(C(=O)COC)[C@@H](C)C[C@H]2[C@@H]3CCC4=CC(=O)C=C[C@]4(C)C3(F)[C@@H](O)C[C@@]21C` (stereo partly specified), the Potency result in assay [9], in [2] and in assay [7] was “inactive” each time. The call in assay [6] was inactive.
Regarding `C1=COCCC1`, the Potency entry in assay [8], in [9], in [2], in assay [3], in assay [4] and in assay [7] was “inactive” in each case. The outcome in [5] and in assay [6] was inactive.
As to `CC(=O)Nc1ccccc1O`, the Potency entry in [1], in [4] and in assay [7] was “inactive” throughout. The molecule was called inactive in assay [5] and in assay [6].
With `CC(C)(C)NCC(O)COc1ccc(NC(=O)NC2CCCCC2)cc1` (stereo unspecified), the Potency entry in [8], in assay [9], in assay [2], in [4] and in [7] was “inactive” in each case. The call in [5] and in assay [6] was inactive.
For the molecule `CC/C=C/CCO`, the Potency entry in [1], in assay [2] and in [7] was “inactive” in each case. Moreover, the call in assay [5] and in assay [6] was inactive.
As for `CCC(C)C1N=C(C)C(C)S1` (stereo unspecified), the Potency entry in assay [1], in [2], in assay [3], in assay [4] and in assay [7] was “inactive” in each case. For the same molecule, the molecule was called inactive in assay [5] and in [6].
For the molecule `C(/C=C/C=C/Nc1ccccc1)=Nc1ccccc1`, the Potency result in assay [1], in [8], in [2], in assay [4] and in assay [7] was “inactive” throughout. For the same molecule, the molecule was classed as inactive in assay [5] and in [6].
In the case of `CC(C(=O)O)c1ccc(/C=C2\CCCCC2=O)cc1` (stereo unspecified), the Potency result in [9], in assay [2], in [4] and in assay [7] was “inactive” in each case. The Potency in [3] is 29.8 µM (active). The molecule was classed as inactive in assay [5] and in [6].
On to `c1ccc(-c2ccc(-c3ccccc3)cc2)cc1`, for which the Potency entry in assay [1], in assay [8], in assay [2], in assay [3] and in [7] was “inactive” each time. Moreover, the call in assay [5] was inactive.
Take `C[C@H](N)C(=O)N[C@@H](C)C(=O)NC1[C@H]2CN(c3nc4c(cc3F)c(=O)c(C(=O)O)cn4-c3ccc(F)cc3F)C[C@@H]12` (stereo partly specified): the Potency entry in [2], in [4] and in assay [7] was “inactive” throughout. In addition, the molecule was classed as inactive in [5] and in [6].
As for `CC(O)CN` (stereo unspecified), the Potency result in assay [1], in assay [8], in assay [2], in assay [4] and in [7] was “inactive” each time. In addition, the molecule was called inactive in assay [5].
With `CC(C)(O)C(=O)O`, the Potency entry in [1], in assay [2], in assay [3], in [4] and in assay [7] was “inactive” in each case. For the same molecule, the result in [6] was inactive.
With `O=c1c2ccccc2oc2ccccc12`, the Potency result in assay [2], in [3], in [4] and in [7] was “inactive” each time. Besides, in [5], the call was inactive.
As to `O=C(O)c1ccc2c(c1)nc(C(=O)NC1CCN(C3CC3)CC1)n2Cc1cc(-c2ccc(Cl)s2)on1`, in [9], the Potency was 3.13 µM (active). In addition, the Potency result in [2], in assay [3], in [4] and in assay [7] was “inactive” each time. For the same molecule, the result in assay [5] and in assay [6] was inactive.
